Measured values: ChEMBL document CHEMBL1961873, “Compounds: GSK PKIS; Assays: Nanosyn kinase panel” (2012)

biological target: T1, Ephrin type-B receptor 3 (Homo sapiens) (UniProt P54753); settings: at 0.1 µM
T1 sequence (whole entry): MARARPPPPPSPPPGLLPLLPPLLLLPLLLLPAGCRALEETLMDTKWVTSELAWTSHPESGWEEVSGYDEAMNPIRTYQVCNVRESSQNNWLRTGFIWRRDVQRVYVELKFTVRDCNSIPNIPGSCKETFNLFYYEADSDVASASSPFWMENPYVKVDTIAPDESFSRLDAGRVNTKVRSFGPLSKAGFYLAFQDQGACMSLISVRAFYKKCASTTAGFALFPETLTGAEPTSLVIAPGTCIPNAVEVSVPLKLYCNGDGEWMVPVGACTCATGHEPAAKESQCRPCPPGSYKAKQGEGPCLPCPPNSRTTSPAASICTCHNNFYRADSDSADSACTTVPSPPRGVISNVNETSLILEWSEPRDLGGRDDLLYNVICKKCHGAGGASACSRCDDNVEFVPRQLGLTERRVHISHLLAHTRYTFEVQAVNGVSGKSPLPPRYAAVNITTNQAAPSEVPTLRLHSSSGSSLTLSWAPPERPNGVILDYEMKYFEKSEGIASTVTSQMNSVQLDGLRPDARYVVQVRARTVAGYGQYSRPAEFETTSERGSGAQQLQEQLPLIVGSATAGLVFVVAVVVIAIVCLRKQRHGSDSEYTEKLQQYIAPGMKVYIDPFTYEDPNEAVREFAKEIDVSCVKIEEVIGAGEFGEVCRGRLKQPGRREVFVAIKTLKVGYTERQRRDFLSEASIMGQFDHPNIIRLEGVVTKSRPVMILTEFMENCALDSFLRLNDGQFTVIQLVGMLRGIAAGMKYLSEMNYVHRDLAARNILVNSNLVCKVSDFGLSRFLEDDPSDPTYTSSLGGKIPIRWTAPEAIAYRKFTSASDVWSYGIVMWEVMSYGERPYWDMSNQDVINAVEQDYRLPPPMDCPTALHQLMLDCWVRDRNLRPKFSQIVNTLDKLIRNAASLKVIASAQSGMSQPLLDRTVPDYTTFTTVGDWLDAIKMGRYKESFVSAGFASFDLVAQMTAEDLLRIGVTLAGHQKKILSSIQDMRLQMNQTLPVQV

Q: `CCn1c(-c2nonc2N)nc2ccc(F)cc21` was tested. Which inhibition did it give?
A: The inhibition was 6.48%.

Q: `[O-][S+]1CCN(Cc2ccc(-c3ccc4ncnc(Nc5ccc(OCc6ccccc6)c(Cl)c5)c4c3)o2)CC1` was tested. Which inhibition did it give?
A: The inhibition was 0.63%.

Q: For `N#Cc1cccc(Nc2nccc(-c3cnn4ncccc34)n2)c1`, which inhibition is on record?
A: The inhibition was 4.19%.

Q: `CS(=O)(=O)CCNCc1nc(-c2ccc3ncnc(Nc4ccc(OCc5cccc(C(F)(F)F)c5)cc4)c3c2)cs1` was tested. Which inhibition did it give?
A: The inhibition was 2.8%.

Q: For `COC(=O)c1ccc2c(c1)C(=Cc1cc(Br)c(O)c(Br)c1)C(=O)N2`, which inhibition is on record?
A: The inhibition was 2.1%.

Q: How did the inhibition turn out when `NS(=O)(=O)c1cccc(-c2cc3ccncc3cc2OCc2ccccc2)c1` was run?
A: Its inhibition is 6.23%.

Q: `COc1ccc(-c2nn3ncccc3c2-c2ccnc(Nc3cccc(C(F)(F)F)c3)n2)cc1` was tested. Which inhibition did it give?
A: Its inhibition is 3.95%.

Q: Which inhibition does the source give for `Cc1cc(O)cc(C)c1/C=C/c1cncc(C(=O)N(C)C)c1` here?
A: The inhibition was 5.26%.

Q: For `COc1cc(/C=N/Nc2ncnc3c2cnn3C(C)C)ccc1O`, which inhibition is on record?
A: The inhibition was 2.7%.

Q: Which inhibition does the source give for `CCOc1nccc2c1nc(-c1nonc1N)n2CC` here?
A: The inhibition was 1.72%.

Q: How did the inhibition turn out when `Oc1cccc(-c2nc(-c3ccccc3)[nH]c2-c2ccncc2)c1` was run?
A: The inhibition was 9.06%.

Q: Which inhibition does the source give for `Nc1nccc(C#Cc2cncnc2Nc2ccc(OCc3cccc(F)c3)c(Cl)c2)n1` here?
A: Its inhibition is 5.26%.

Q: `Cc1ccc2c(-c3ccnc(Nc4ccc5c(c4)OCCO5)n3)c(-c3ccc(C(F)(F)F)cc3)nn2n1` was tested. Which inhibition did it give?
A: The inhibition was -0.21%.

Q: `CS(=O)(=O)Nc1cccc(-c2ccc3c(NC(=O)C4CC4)n[nH]c3c2)c1` was tested. Which inhibition did it give?
A: The inhibition was 4.48%.

Q: How did the inhibition turn out when `Cc1cc(-c2ccccn2)cc(C)c1/C=C/c1cncc(-c2nn[nH]n2)c1` was run?
A: The inhibition was 2.22%.

Q: With `CN(C)CCCn1c(-c2nonc2N)nc2cnccc21` as the molecule, how does the inhibition read?
A: The inhibition was 5.3%.

Q: For `Cc1cc(Cl)cc2c1NC(=O)C2=NNc1ccc(S(N)(=O)=O)cc1`, which inhibition is on record?
A: The inhibition was 3.65%.

Q: Which inhibition does the source give for `CN(c1ccc(NC(=O)Nc2ccc(OC(F)(F)F)cc2)cc1)c1ccnc(Nc2cccc(S(N)(=O)=O)c2)n1` here?
A: The inhibition was 3.87%.

Q: `COc1cc2ncn(-c3cc(OCc4ccccc4S(C)(=O)=O)c(C#N)s3)c2cc1OC` was tested. Which inhibition did it give?
A: The inhibition was 5.99%.

Q: With `Cc1ccc(O)cc1Nc1ccnc2ccc(S(C)(=O)=O)cc12` as the molecule, how does the inhibition read?
A: The inhibition was 96.9%.

Q: For `CN1CCN(C(=O)c2ccc(NC(=O)Nc3ccc(N(C)c4ccnc(Nc5ccc(CS(C)(=O)=O)cc5)n4)cc3)cc2)CC1`, which inhibition is on record?
A: Its inhibition is 2.73%.

Q: For `COC(=O)Nc1nc2cc(Oc3ccc(NC(=O)Nc4cccc(Br)c4)cc3)ccc2[nH]1`, which inhibition is on record?
A: Its inhibition is 5.42%.

Q: With `NS(=O)(=O)c1ccc(N/N=C2\C(=O)Nc3ccc(Cl)cc32)cc1` as the molecule, how does the inhibition read?
A: The inhibition was 3.51%.

Q: With `Cc1nc(-c2ccccc2)n2nc(NCCCN3CCOCC3)ncc12` as the molecule, how does the inhibition read?
A: Its inhibition is 2.93%.

Q: How did the inhibition turn out when `COc1cc(Nc2nccc(-c3cnn4ncccc34)n2)cc(OC)c1` was run?
A: The inhibition was 3.58%.

Q: Which inhibition does the source give for `NS(=O)(=O)c1cccc(Nc2cc(-c3ccc(F)cc3)n[nH]2)c1` here?
A: Its inhibition is 3.94%.

Q: How did the inhibition turn out when `COc1ccc2ncnc(Nc3ccc(OCc4ccccc4)cc3)c2c1` was run?
A: Its inhibition is 4.29%.

Q: `Cc1ccc2c(c1)/C(=N/Nc1ccc(S(N)(=O)=O)cc1)C(=O)N2` was tested. Which inhibition did it give?
A: Its inhibition is 2.46%.

Q: `Cc1ccc(C(=O)NC2CC2)cc1-c1ccc2[nH]ncc2c1` was tested. Which inhibition did it give?
A: The inhibition was -8.95%.

Q: For `NS(=O)(=O)c1ccc(NC=C2C(=O)Nc3ccc4ncsc4c32)cc1`, which inhibition is on record?
A: The inhibition was 5.96%.

Q: Which inhibition does the source give for `CCS(=O)(=O)c1ccc(OC)c(Nc2ncc(-c3cccc(OC)c3)o2)c1` here?
A: The inhibition was 3.22%.

Q: With `c1ccc(Cc2nc3ccc(Nc4ncnc5ccccc45)cc3[nH]2)cc1` as the molecule, how does the inhibition read?
A: Its inhibition is 3.69%.

Q: `NC(=O)c1cccc(Nc2nccc(Nc3cccc(F)c3)n2)c1` was tested. Which inhibition did it give?
A: Its inhibition is 2.13%.

Q: For `CCCN1CCCC(c2ccc(Nc3nc(Nc4cc(F)ccc4C(N)=O)c4cc[nH]c4n3)c(OC)c2)C1` (stereo not drawn), which inhibition is on record?
A: The inhibition was 6.2%.

biological target: T1, Ephrin type-B receptor 3 (Homo sapiens); settings: at 1 µM

Q: With `CCn1c(-c2nonc2N)nc2ccc(F)cc21` as the molecule, how does the inhibition read?
A: Its inhibition is 4.6%.

Q: With `[O-][S+]1CCN(Cc2ccc(-c3ccc4ncnc(Nc5ccc(OCc6ccccc6)c(Cl)c5)c4c3)o2)CC1` as the molecule, how does the inhibition read?
A: Its inhibition is 1.88%.

Q: `N#Cc1cccc(Nc2nccc(-c3cnn4ncccc34)n2)c1` was tested. Which inhibition did it give?
A: The inhibition was 3.9%.

Q: For `CS(=O)(=O)CCNCc1nc(-c2ccc3ncnc(Nc4ccc(OCc5cccc(C(F)(F)F)c5)cc4)c3c2)cs1`, which inhibition is on record?
A: Its inhibition is 3.98%.

Q: For `COC(=O)c1ccc2c(c1)C(=Cc1cc(Br)c(O)c(Br)c1)C(=O)N2`, which inhibition is on record?
A: Its inhibition is 3.26%.

Q: `NS(=O)(=O)c1cccc(-c2cc3ccncc3cc2OCc2ccccc2)c1` was tested. Which inhibition did it give?
A: The inhibition was 4.28%.

Q: For `COc1ccc(-c2nn3ncccc3c2-c2ccnc(Nc3cccc(C(F)(F)F)c3)n2)cc1`, which inhibition is on record?
A: Its inhibition is 4.5%.

Q: With `Cc1cc(O)cc(C)c1/C=C/c1cncc(C(=O)N(C)C)c1` as the molecule, how does the inhibition read?
A: The inhibition was 5.69%.

Q: For `COc1cc(/C=N/Nc2ncnc3c2cnn3C(C)C)ccc1O`, which inhibition is on record?
A: Its inhibition is 4.2%.

Q: Which inhibition does the source give for `CCOc1nccc2c1nc(-c1nonc1N)n2CC` here?
A: The inhibition was 2.82%.

Q: How did the inhibition turn out when `Oc1cccc(-c2nc(-c3ccccc3)[nH]c2-c2ccncc2)c1` was run?
A: Its inhibition is 19.3%.

Q: `Nc1nccc(C#Cc2cncnc2Nc2ccc(OCc3cccc(F)c3)c(Cl)c2)n1` was tested. Which inhibition did it give?
A: Its inhibition is 4.02%.

Q: `Cc1ccc2c(-c3ccnc(Nc4ccc5c(c4)OCCO5)n3)c(-c3ccc(C(F)(F)F)cc3)nn2n1` was tested. Which inhibition did it give?
A: Its inhibition is 2.22%.

Q: Which inhibition does the source give for `CS(=O)(=O)Nc1cccc(-c2ccc3c(NC(=O)C4CC4)n[nH]c3c2)c1` here?
A: Its inhibition is -3.94%.

Q: `Cc1cc(-c2ccccn2)cc(C)c1/C=C/c1cncc(-c2nn[nH]n2)c1` was tested. Which inhibition did it give?
A: Its inhibition is 4.35%.

Q: Which inhibition does the source give for `CN(C)CCCn1c(-c2nonc2N)nc2cnccc21` here?
A: Its inhibition is 2.05%.

Q: With `Cc1cc(Cl)cc2c1NC(=O)C2=NNc1ccc(S(N)(=O)=O)cc1` as the molecule, how does the inhibition read?
A: Its inhibition is 1.13%.

Q: Which inhibition does the source give for `CN(c1ccc(NC(=O)Nc2ccc(OC(F)(F)F)cc2)cc1)c1ccnc(Nc2cccc(S(N)(=O)=O)c2)n1` here?
A: Its inhibition is 8.25%.

Q: With `COc1cc2ncn(-c3cc(OCc4ccccc4S(C)(=O)=O)c(C#N)s3)c2cc1OC` as the molecule, how does the inhibition read?
A: The inhibition was 4.4%.

Q: `Cc1ccc(O)cc1Nc1ccnc2ccc(S(C)(=O)=O)cc12` was tested. Which inhibition did it give?
A: The inhibition was 97.3%.

Q: `CN1CCN(C(=O)c2ccc(NC(=O)Nc3ccc(N(C)c4ccnc(Nc5ccc(CS(C)(=O)=O)cc5)n4)cc3)cc2)CC1` was tested. Which inhibition did it give?
A: Its inhibition is 3.2%.

Q: How did the inhibition turn out when `COC(=O)Nc1nc2cc(Oc3ccc(NC(=O)Nc4cccc(Br)c4)cc3)ccc2[nH]1` was run?
A: Its inhibition is 7.66%.

Q: `NS(=O)(=O)c1ccc(N/N=C2\C(=O)Nc3ccc(Cl)cc32)cc1` was tested. Which inhibition did it give?
A: Its inhibition is 2.43%.

Q: `Cc1nc(-c2ccccc2)n2nc(NCCCN3CCOCC3)ncc12` was tested. Which inhibition did it give?
A: Its inhibition is 3.76%.

Q: With `COc1cc(Nc2nccc(-c3cnn4ncccc34)n2)cc(OC)c1` as the molecule, how does the inhibition read?
A: Its inhibition is -3.61%.

Q: With `NS(=O)(=O)c1cccc(Nc2cc(-c3ccc(F)cc3)n[nH]2)c1` as the molecule, how does the inhibition read?
A: Its inhibition is 2.26%.

Q: With `COc1ccc2ncnc(Nc3ccc(OCc4ccccc4)cc3)c2c1` as the molecule, how does the inhibition read?
A: The inhibition was 1.66%.

Q: `Cc1ccc2c(c1)/C(=N/Nc1ccc(S(N)(=O)=O)cc1)C(=O)N2` was tested. Which inhibition did it give?
A: The inhibition was -0.26%.

Q: How did the inhibition turn out when `Cc1ccc(C(=O)NC2CC2)cc1-c1ccc2[nH]ncc2c1` was run?
A: The inhibition was -5.96%.

Q: How did the inhibition turn out when `NS(=O)(=O)c1ccc(NC=C2C(=O)Nc3ccc4ncsc4c32)cc1` was run?
A: Its inhibition is 2.98%.

Q: How did the inhibition turn out when `CCS(=O)(=O)c1ccc(OC)c(Nc2ncc(-c3cccc(OC)c3)o2)c1` was run?
A: Its inhibition is 2.36%.

Q: How did the inhibition turn out when `c1ccc(Cc2nc3ccc(Nc4ncnc5ccccc45)cc3[nH]2)cc1` was run?
A: Its inhibition is 6.08%.

Q: Which inhibition does the source give for `NC(=O)c1cccc(Nc2nccc(Nc3cccc(F)c3)n2)c1` here?
A: The inhibition was 2.83%.

Q: How did the inhibition turn out when `CCCN1CCCC(c2ccc(Nc3nc(Nc4cc(F)ccc4C(N)=O)c4cc[nH]c4n3)c(OC)c2)C1` (stereo not drawn) was run?
A: The inhibition was -1.82%.
